In PubChem BioAssay AID1159580 (chemical genetic matrix, 2015):
Among all 5,500 compounds or so, about 2,000 (36%) were called active. About 18% were inconclusive and are not listed. Rule as the data show it: active = normalized growth mostly below about 0.91 (no sharp cut-off); inconclusive = no clear call, values can overlap the other calls; inactive = mostly above about 0.92. Some of the results follow.

Assay: chemical genetic growth profiling, strain panel (AID 1159580);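 also: tested at 20 µM; growth read once vehicle control cultures reached saturation at 30 °C; 1 = growth at the plate median or of vehicle wells; lower values mean less growth of the strain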
Conditions: growth OD

Measured: normalized growth

C=CCCCCCCCCCCCC(O)CC(O)CO (centres undefined)
active: S. cerevisiae deletion strains, locus YKL009W, strain mrt4, stronger effect = lower value 0.852 | S. cerevisiae deletion strains, locus YKR001C, strain vps1, stronger effect = lower value 0.839 | S. cerevisiae deletion strains, locus YLR330W, strain CHS5, stronger effect = lower value 0.917 | S. cerevisiae deletion strains, locus YLR342W, strain FKS1 (second series), stronger effect = lower value 0.756 | S. cerevisiae deletion strains, locus YLR418C, strain cdc73, stronger effect = lower value 0.759 | S. cerevisiae deletion strains, locus YML032C, strain rad52, stronger effect = lower value 0.869 | S. cerevisiae deletion strains, locus YMR223W, strain ubp8, stronger effect = lower value 0.858 | S. cerevisiae deletion strains, locus YNL233W, strain BNI4, stronger effect = lower value 0.834 | S. cerevisiae deletion strains, locus YNL298W, strain CLA4, stronger effect = lower value 0.907 | S. cerevisiae deletion strains, locus YNL307C, strain MCK1, stronger effect = lower value 0.499 | S. cerevisiae deletion strains, locus YOL147C, strain pex11, stronger effect = lower value 0.778 | S. cerevisiae deletion strains, locus YOR061W, strain CKA2, stronger effect = lower value 0.635 | S. cerevisiae deletion strains, locus YOR184W, strain ser1, stronger effect = lower value 0.719 | S. cerevisiae strains, strain wild type, stronger effect = lower value 0.861
inactive: S. cerevisiae deletion strains, locus YJR043C, strain POL32, stronger effect = lower value 0.952 | S. cerevisiae deletion strains, locus YJR075W, strain HOC1, stronger effect = lower value 0.896 | S. cerevisiae deletion strains, locus YKL068W, stronger effect = lower value 0.995 | S. cerevisiae deletion strains, locus YKL085W, strain MDH1 (second series), stronger effect = lower value 0.96 | S. cerevisiae deletion strains, locus YKL085W, strain MDH1, stronger effect = lower value 0.96 | S. cerevisiae deletion strains, locus YKL160W, strain elf1, stronger effect = lower value 0.989 | S. cerevisiae deletion strains, locus YKL190W, strain CNB1, stronger effect = lower value 0.947 | S. cerevisiae deletion strains, locus YKR026C, strain gcn3, stronger effect = lower value 0.988 | S. cerevisiae deletion strains, locus YKR091W, strain srl3, stronger effect = lower value 0.995 | S. cerevisiae deletion strains, locus YLL001W, strain dnm1, stronger effect = lower value 0.976 | S. cerevisiae deletion strains, locus YLL026W, stronger effect = lower value 0.997 | S. cerevisiae deletion strains, locus YLL041C, strain sdh2, stronger effect = lower value 0.998 | S. cerevisiae deletion strains, locus YLR027C, strain aat2, stronger effect = lower value 0.999 | S. cerevisiae deletion strains, locus YLR039C, strain RIC1, stronger effect = lower value 0.996 | S. cerevisiae deletion strains, locus YLR058C, strain SHM2, stronger effect = lower value 0.944 | S. cerevisiae deletion strains, locus YLR102C, strain apc9, stronger effect = lower value 0.99 | S. cerevisiae deletion strains, locus YLR221C, strain rsa3, stronger effect = lower value 0.998 | S. cerevisiae deletion strains, locus YLR258W, strain gsy2, stronger effect = lower value 1.01 | S. cerevisiae deletion strains, locus YLR262C, strain YPT6 (second series), stronger effect = lower value 1.01 | S. cerevisiae deletion strains, locus YLR262C, strain YPT6, stronger effect = lower value 0.959 | S. cerevisiae deletion strains, locus YLR268W, strain sec22, stronger effect = lower value 0.971 | S. cerevisiae deletion strains, locus YLR320W, strain mms22, stronger effect = lower value 0.985 | S. cerevisiae deletion strains, locus YLR342W, strain FKS1, stronger effect = lower value 1 | S. cerevisiae deletion strains, locus YLR357W, strain rsc2, stronger effect = lower value 0.975 | S. cerevisiae deletion strains, locus YLR370C, strain arc18, stronger effect = lower value 0.993 | S. cerevisiae deletion strains, locus YLR371W, strain rom2, stronger effect = lower value 0.952 | S. cerevisiae deletion strains, locus YLR384C, strain iki3, stronger effect = lower value 0.997 | S. cerevisiae deletion strains, locus YML016C, strain PPZ1, stronger effect = lower value 0.988 | S. cerevisiae deletion strains, locus YML120C, strain ndi1, stronger effect = lower value 0.995 | S. cerevisiae deletion strains, locus YML124C, strain tub3, stronger effect = lower value 0.991 | S. cerevisiae deletion strains, locus YMR058W, strain fet3, stronger effect = lower value 1.01 | S. cerevisiae deletion strains, locus YMR078C, strain ctf18, stronger effect = lower value 0.964 | S. cerevisiae deletion strains, locus YMR125W, strain sto1, stronger effect = lower value 0.979 | S. cerevisiae deletion strains, locus YMR129W, stronger effect = lower value 0.988 | S. cerevisiae deletion strains, locus YMR205C, strain PFK2, stronger effect = lower value 0.974 | S. cerevisiae deletion strains, locus YMR231W, strain pep5, stronger effect = lower value 0.995 | S. cerevisiae deletion strains, locus YMR263W, strain SAP30, stronger effect = lower value 0.955 | S. cerevisiae deletion strains, locus YMR307W, strain GAS1, stronger effect = lower value 0.792 | S. cerevisiae deletion strains, locus YNL067W, strain RPL9B, stronger effect = lower value 0.903 | S. cerevisiae deletion strains, locus YNL071W, strain lat1, stronger effect = lower value 0.989 | S. cerevisiae deletion strains, locus YNL128W, strain TEP1, stronger effect = lower value 0.924 | S. cerevisiae deletion strains, locus YNL153C, strain GIM3, stronger effect = lower value 0.979 | S. cerevisiae deletion strains, locus YNL209W, strain ssb2, stronger effect = lower value 1 | S. cerevisiae deletion strains, locus YNL248C, strain rpa49, stronger effect = lower value 0.993 | S. cerevisiae deletion strains, locus YNL250W, strain rad50, stronger effect = lower value 0.939 | S. cerevisiae deletion strains, locus YNL271C, strain bni1, stronger effect = lower value 0.953 | S. cerevisiae deletion strains, locus YNL322C, strain KRE1 (second series), stronger effect = lower value 0.981 | S. cerevisiae deletion strains, locus YNL322C, strain KRE1, stronger effect = lower value 0.979 | S. cerevisiae deletion strains, locus YNR049C, strain mso1, stronger effect = lower value 0.995 | S. cerevisiae deletion strains, locus YNR052C, strain pop2, stronger effect = lower value 0.946 | S. cerevisiae deletion strains, locus YOL006C, strain TOP1, stronger effect = lower value 0.808 | S. cerevisiae deletion strains, locus YOL012C, strain htz1 1.72 | S. cerevisiae deletion strains, locus YOR001W, strain rrp6, stronger effect = lower value 0.998 | S. cerevisiae deletion strains, locus YOR069W, strain VPS5, stronger effect = lower value 0.978 | S. cerevisiae deletion strains, locus YOR070C, strain gyp1, stronger effect = lower value 0.992 | S. cerevisiae deletion strains, locus YOR080W, strain dia2, stronger effect = lower value 0.998 | S. cerevisiae deletion strains, locus YOR083W, strain WHI5, stronger effect = lower value 0.965 | S. cerevisiae deletion strains, locus YOR106W, strain vam3, stronger effect = lower value 1.02 | S. cerevisiae deletion strains, locus YOR136W, strain idh2, stronger effect = lower value 0.935 | S. cerevisiae deletion strains, locus YOR144C, strain elg1, stronger effect = lower value 0.982 | S. cerevisiae deletion strains, locus YOR265W, strain rbl2, stronger effect = lower value 1 | S. cerevisiae deletion strains, locus YOR270C, strain vph1, stronger effect = lower value 1.01 | S. cerevisiae deletion strains, locus YOR290C, strain snf2, stronger effect = lower value 0.93 | S. cerevisiae deletion strains, locus YOR316C, strain cot1, stronger effect = lower value 0.977 | S. cerevisiae deletion strains, locus YPL051W, strain arl3, stronger effect = lower value 0.999 | S. cerevisiae deletion strains, locus YPL055C, strain LGE1, stronger effect = lower value 0.843 | S. cerevisiae deletion strains, locus YPL078C, strain atp4, stronger effect = lower value 0.986 | S. cerevisiae deletion strains, locus YPL106C, strain sse1, stronger effect = lower value 1.01 | S. cerevisiae deletion strains, locus YPL240C, strain hsp82, stronger effect = lower value 1 | S. cerevisiae deletion strains, locus YPL241C, strain CIN2, stronger effect = lower value 0.987 | S. cerevisiae deletion strains, locus YPR119W, strain clb2, stronger effect = lower value 0.989 | S. cerevisiae deletion strains, locus YPR141C, strain kar3, stronger effect = lower value 1 | S. cerevisiae deletion strains, locus YPR163C, strain tif3, stronger effect = lower value 0.95 | S. cerevisiae deletion strains, locus YPR167C, strain met16, stronger effect = lower value 0.964 | S. cerevisiae deletion strains, strain wtn01, stronger effect = lower value 0.904
